A selection: hits, their analogues and other compounds. The true share with any hit is near 9.2%.
FLuc counter: inhibits or activates purified firefly luciferase, miR-21 counter-screen. purified FLuc, Km substrates, luminescence inhibition. Potency, µM (top dose mostly 57.5 µM), without a hit: at the top dose activity change, negative = inhibition, most hits filed as inhibitors. 6.9% of 360,000 active. AID 588342;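 also: plate controls were vehicle for no effect and reference inhibitor for full effect; nearly all actives have a fitted effect of over 55% in size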
Target sequence (P08659 whole entry, looked up): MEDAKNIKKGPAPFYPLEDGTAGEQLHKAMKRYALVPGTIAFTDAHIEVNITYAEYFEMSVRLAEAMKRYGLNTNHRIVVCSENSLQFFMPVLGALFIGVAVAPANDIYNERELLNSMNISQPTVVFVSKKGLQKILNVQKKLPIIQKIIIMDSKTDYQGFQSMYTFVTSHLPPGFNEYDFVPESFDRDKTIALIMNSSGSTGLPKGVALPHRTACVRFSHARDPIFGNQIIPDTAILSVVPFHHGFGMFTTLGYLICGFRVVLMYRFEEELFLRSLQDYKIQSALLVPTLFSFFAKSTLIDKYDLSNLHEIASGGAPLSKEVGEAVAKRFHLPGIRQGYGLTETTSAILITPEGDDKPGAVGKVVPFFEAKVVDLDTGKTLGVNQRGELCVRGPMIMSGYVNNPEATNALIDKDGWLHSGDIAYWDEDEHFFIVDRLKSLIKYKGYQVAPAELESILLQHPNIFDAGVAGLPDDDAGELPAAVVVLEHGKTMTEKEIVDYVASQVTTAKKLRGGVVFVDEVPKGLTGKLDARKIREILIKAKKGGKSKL
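Biochemical qHTS of compounds, final roughly 60 µM downward over six points, against 10 nM purified firefly luciferase using Km concentrations of substrates (10 uM D-luciferin, 10 uM ATP) in Tris acetate pH 7.5 buffer; luminescence output.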
SMN2 splice up: SMN2 splice variant enhancement. HEK293 SMN2-luciferase splicing reporter, luminescence, 30-36 h. Potency, µM (titrated, usually from 46.1 µM), for inactives: at the highest dose activity change, positive = activation, usual class: activators. 2.8% of 210,000 active; also: % of control where 0% means no effect; nearly all actives have a fitted effect of over 55% in size
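qHTS luciferase splicing reporter: luminescence rises when SMN2 exon 7 is included in transfected HEK293 cells. Compound exposure lasted 30-36 h at 37C, with 4.5 mM final sodium butyrate as control, followed by a ONE-Glo read.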
NPC1 promoter act: NPC1 promoter activation; Huh7 NPC1 promoter luciferase reporter, 24 h; Potency, µM (doses to about 9.22 µM), inactives show at the top dose activation, most hits filed as activators; AID 485313; 2.4% of 320,000 active; also: % of control where 0% means no effect; nearly all actives have a fitted effect of over 60% in size
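Luminescence read-out of NPC1 promoter-driven luciferase in stably transfected Huh7 cells; compounds delivered in DMSO and left 24 h at 37C, 5% CO2, qHTS titration format.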
ELG1 genotoxic: genotoxicity induction in ELG1-luciferase HEK293T cells | HEK293T ELG1-luciferase reporter, luminescence, 16 h | Potency, µM (top dose mostly 46 µM), inactives show top-dose activity change, positive = activation, most hits filed as activators | 1.3% of 330,000 active | AID 504466; also: % of control where 0% means no effect; nearly all actives have a fitted effect of over 60% in size
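HEK293T cells expressing luciferase-tagged ELG1 were treated with compound or DMSO for 16 hr at 37°C. Luciferase activity was then read after 30 min with ONE-Glo at room temperature; rising signal flags genetic stress.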
Rab9 promoter act: activates the Rab9 promoter. Huh7 Rab9 promoter-luciferase reporter, luminescence, 24 h. Potency, µM (series often up to 9.22 µM), for the others: at the top dose activation, negative = inhibition, hits mostly activators. 2.8% of 320,000 active; also: % of control where 0% means no effect; nearly all actives have a fitted effect of over 60% in size
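Cell-based reporter: Huh7 stable for Rab9 promoter-driven luciferase, plated in reduced-serum medium with 10% FBS at 1500 cells/well, compound-treated 24 h at 37 °C, luminescence read after 10 min reagent.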
ELG1 DNA repair: ELG1-dependent DNA repair inhibition; HEK293T ELG1-luciferase reporter, luminescence, 16 h; DNA damage induced by 5-fluorouridine; Potency, µM (titrated, usually from 46.1 µM), for the others: at the highest dose activity change, negative = inhibition, actives largely listed as inhibitors; 2.3% of 330,000 active; also: % is scaled to controls: 0 for no effect and ±100 for the full control effect; nearly all actives have a fitted effect of over 55% in size
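Step one: seed 2,000 cells per well. Step two: pin-transfer compound or DMSO alongside 5-fluorouridine. Step three: incubate 16 hr, 37 °C, 5% CO2. Step four: add ONE-Glo, wait 30 min, read luminescence.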
The depositor's hits bear a star; u = inconclusive; x = not tested or not shown; [ ] = another dose, or the depositor's remark. Calls follow the shape of the dose curve; as a rule, active = well fitted curve in the direction sought with a large enough effect; inconclusive = small, poorly fitted or top-dose-only effect, or another doubt; inactive = no such curve, though single readings can be large; an effect the other way counts as inactive or inconclusive. Potency is read from the fitted curve at half-maximal effect.

SMILES	FLuc counter	SMN2 splice up	NPC1 promoter act	ELG1 genotoxic	Rab9 promoter act	ELG1 DNA repair
CC(=O)c1ccc(N2CCN(C(=O)CCCn3c(=O)[nH]c4ccc(Br)cc4c3=O)CC2)cc1	2%	-73%	-6%	-14%	-3%	18µM*
Cc1ccc(C)c(NC(=O)CN2C(=O)CCc3cc(S(=O)(=O)N4CCCCC4)ccc32)c1	2%	x	x	x	x	x
Cc1sc(NC(=O)Nc2ccccc2)c(C(N)=O)c1C	7.6µM*	x	u	9%	2µM*	u
O=S(=O)(c1cccc(-c2nc3ccccc3s2)c1)N1CCOCC1	u	-18%	5%	2%	0%	-1%
CCc1ccc(C(=O)COC(=O)c2cncc(Br)c2)cc1	15µM*	-19%	-4%	-5%	-7%	u
C[C@H](CO)N1C[C@H](C)[C@@H](CN(C)C(=O)Nc2ccc3c(c2)OCO3)Oc2c(NC(=O)Nc3ccccc3)cccc2C1=O	x	x	x	-5%	x	6.5µM*
O=C(CC1NCCNC1=O)Nc1ccccc1F (stereo not drawn)	1%	-1%	x	x	x	x
Cc1cccc(/C=C2\CCC(C3CCCC3)C2=O)c1 (stereo not drawn)	4.8µM*	-6%	24%	u	21%	u
COc1ccc(/C=C/C(=O)NC(=S)Nc2ccc(S(=O)(=O)Nc3cc(OC)ncn3)cc2)cc1	15µM*	0%	-1%	1%	5%	9%
CC(=O)Nc1nonc1-c1nnc(SCC(=O)Nc2ccc(C)c(Cl)c2)n1-c1ccccc1	-1%	x	x	x	x	x
Oc1ccccc1/C=N/Nc1ccccc1	7.6µM*	-4%	-3%	u	26%	u
O=C(N/N=C/c1c(Cl)cccc1Cl)c1ccc(F)cc1	u	-4%	12%	10%	20%	26%
COc1ccc(N2CCN(C(=O)CCCSc3nc4ccccc4[nH]3)CC2)cc1	3%	-67%	-1%	-15%	-2%	23µM*
COc1cc(C(C)=O)ccc1COc1ccc(C(=O)OCC(N)=O)cc1OC	12µM*	-36%	0%	3%	-2%	u
Oc1ccc(-c2csc(Nc3ccccn3)n2)cc1	6.7µM*	x	2µM*	7.3µM*	3.2µM*	u
Cc1ccc(-c2cc(C(=O)N3CCCCC3)c3ccccc3n2)cc1C	2.4µM*	x	18%	5%	8%	u
O=C(O)c1cccc(OCc2ccccc2Cl)c1	9.5µM*	x	u	4%	u	u
CCN(C(=O)c1ccccc1F)c1nc(-c2ccc(OC)cc2)cs1	8.5µM*	x	3.2µM*	u	2µM*	u
COc1cc2c(cc1OC)C1=NC(=O)CN1C(SCc1ccccc1C)=N2	-2%	-12%	-4%	-2%	-7%	10µM*
CCC(C(=O)Nc1ccc2c(c1)OCCO2)n1nnc2ccccc2c1=O (stereo not drawn)	13µM*	x	3.2µM*	u	u	u
CCOC(=O)c1ccc(N/N=C/c2cc(Br)cc([N+](=O)[O-])c2O)cc1	1.2µM*	-69%	-3%	-13%	0%	-1%
CC(=O)OC1CC2C(C)(C)C(=O)C3OC3[C@]2(C)C2CC[C@@]3(C)C(c4ccoc4)OC(=O)C4OC43[C@]12C (stereo partly drawn)	x	-50%	x	x	x	x
CN(c1ccccc1)S(=O)(=O)c1cccc(NC(=O)c2cccc(C#N)c2)c1	6%	x	-6%	-2%	-9%	u
CC(=O)Nc1ccc2c(c1)nc(C)n2Cc1ccccc1	-2%	x	-1%	2%	-1%	-19%
Cc1ccc(OCC(=O)N/N=C/c2cn(C)c3ccccc23)cc1	11µM*	x	3%	4%	11%	4%
SMILES	FLuc counter	SMN2 splice up	NPC1 promoter act	ELG1 genotoxic	Rab9 promoter act	ELG1 DNA repair
CCC(Oc1ccccc1)C(=O)Nc1ccc(O)c(-c2nc3cc(C)ccc3o2)c1 (stereo not drawn)	15µM*	x	x	x	x	x
O=C(CN(C(=O)CCC(=O)Nc1nccs1)c1ccc(F)cc1)NCc1ccc(F)cc1	2%	x	-4%	-24%	1%	5%
COc1cc(NC(=O)C2=C(N3CCOCC3)/C(=C\c3ccc(Cl)cc3Cl)CC2)cc(OC)c1OC	2%	14%	-3%	-1%	-4%	21µM*
Cc1ccc2c(c1)-c1nc(-c3ccc4c(c3)NC(=O)CO4)cc(-c3ccccc3)c1CO2	0%	-2%	x	x	x	x
CC1(NC(=O)c2cc(Cl)nc3ccccc23)CCS(=O)(=O)C1 (stereo not drawn)	4%	x	1%	0%	2%	8%
CCOc1ccc(C(=O)Nc2ccc3c(c2)OCO3)cc1OCC	3%	28%	17%	14%	14%	-1%
CCc1cccc(CC)c1N(COC)C(=O)Cn1nnc2ccccc21	-1%	27%	-1%	-2%	4%	-13%
COc1ccc(C(CC(=O)Nc2cc(C)ccn2)N2Cc3ccccc3C2=O)cc1 (stereo not drawn)	0%	x	10%	-4%	-2%	-17%
Cc1cc(F)ccc1NC(=O)CS(=O)(=O)c1cccc2nsnc12	-3%	x	x	x	x	x
CCOC(=O)N1CCN(C(=O)C(C)N(c2ccc(Oc3ccccc3)cc2)S(C)(=O)=O)CC1 (stereo not drawn)	9%	-105%	-7%	1%	-22%	6.5µM*
Cc1c(O)ccc(C(=O)COc2ccc(F)cc2)c1O	12µM*	x	u	2%	5µM*	u
COc1ccc(C2c3ccc(O)cc3Oc3ncn4nc(-c5cccnc5)nc4c32)cc1OC (stereo not drawn)	-1%	x	-2%	-2%	-5%	10µM*
CCOC(=O)c1cc(-c2cccs2)nc2c1c(C)nn2-c1ccccn1	u	-50%	-2%	-9%	-1%	u
Cc1cc(Br)cc(Cl)c1OCC(=O)N1CCN(C(=O)c2ccco2)CC1	6%	x	-8%	0%	-5%	-11%
COC(=O)Nc1ccc(S(=O)(=O)N2CCCc3cccc(O)c32)cc1	-7%	x	-25%	-8%	-21%	18µM*
COc1ccc(-n2cc3ccc([N+](=O)[O-])cc3n2)cc1	0.95µM*	x	0.71µM*	u	0.45µM*	u
Cc1ccc(N=Nc2ccc(O)cc2)c(Br)c1	3.4µM*	x	u	12µM*	3.2µM*	u
CCCC(=O)NCC(c1ccc2c(c1)OCO2)N1CCN(c2ccc(F)cc2)CC1 (stereo not drawn)	-5%	x	x	x	x	x
CC(=O)c1ccc(NC(=O)CSc2nccn2Cc2ccc3c(c2)OCO3)cc1	-8%	x	x	x	x	x
COc1ccc(CCNc2ncnc3c2nnn3C)cc1	5%	x	x	x	x	x
COc1ccc(NS(=O)(=O)c2cccc(C(=O)NCCCn3ccnc3)c2)cc1	0%	x	0%	-1%	0%	-1%
